High-throughput results as filed in PubChem BioAssay.
aDG glyco act: activators of alpha-DG glycosylation, primary screen, uHTS, Pro5-aDG cells, AlphaScreen; alpha-DG glycosylation AlphaScreen (IIH6); 0% Pro5, 100% B10-LARGE cell signal; activation, % at 10 µM; 360,000 compounds, 0.22% hits;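 active means activation of at least 8% versus controls, or a plate z-score of at least 8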;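 further: Pro5 are CHO cells carrying HIG-tagged alpha-DG that lacks glycosylation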
ADAM17 inh: ADAM17 inhibitors, primary screen, biochemical, QFRET; Disintegrin and metalloproteinase domain-containing protein 17 (Homo sapiens), P78536; recombinant ADAM17, EDANS/DABCYL FRET peptide cleavage; inhibition, % at 6.95 µM; 370,000 compounds, 0.83% hits;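 active means inhibition above the mean of compounds lying between control limits plus 3 SD, set per campaign, cut at about 8.5% in these data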
Target sequence (P78536 215-824 limits assumed): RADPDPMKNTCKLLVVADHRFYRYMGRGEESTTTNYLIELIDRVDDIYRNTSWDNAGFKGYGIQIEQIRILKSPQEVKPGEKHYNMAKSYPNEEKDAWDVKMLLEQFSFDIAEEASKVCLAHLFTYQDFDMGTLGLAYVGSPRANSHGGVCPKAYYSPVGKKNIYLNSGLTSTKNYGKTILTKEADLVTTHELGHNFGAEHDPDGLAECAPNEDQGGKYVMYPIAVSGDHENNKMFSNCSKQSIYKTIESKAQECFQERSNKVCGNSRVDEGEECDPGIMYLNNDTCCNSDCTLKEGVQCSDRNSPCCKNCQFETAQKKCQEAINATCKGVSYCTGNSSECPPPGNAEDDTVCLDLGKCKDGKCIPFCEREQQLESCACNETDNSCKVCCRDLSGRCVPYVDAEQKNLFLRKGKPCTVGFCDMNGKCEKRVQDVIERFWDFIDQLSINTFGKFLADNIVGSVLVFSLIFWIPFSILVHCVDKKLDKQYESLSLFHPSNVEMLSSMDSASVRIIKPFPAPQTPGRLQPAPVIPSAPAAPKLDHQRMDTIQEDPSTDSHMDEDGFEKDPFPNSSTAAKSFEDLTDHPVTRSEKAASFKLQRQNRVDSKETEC
NR3A LBD binder: binders of NR3A ligand-binding domain, primary screen, biophysical, differential scanning fluorimetry, uHTS; 340,000 compounds, 2.5% hits; Tm shift relative to glycine control, % at 25 µM; AID 1259313, 2017; Glutamate receptor ionotropic, NMDA 3A (GRIN3A) ligand-binding domain; NR3A LBD differential scanning fluorimetry, Tm shift; 0% = protein alone, 100% = glycine-bound protein;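 active means melting temperature shift of at least 10% of the positive control shift, at one fixed dose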
ADAM10 inh: human ADAM10 inhibitors, primary screen, biochemical, QFRET, HTS | Disintegrin and metalloproteinase domain-containing protein 10 (Homo sapiens), O14672 | recombinant ADAM10, EDANS/DABCYL FRET peptide cleavage, 3 h | inhibition, % at 7 µM | 370,000 compounds, 0.62% hits;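 active means inhibition above a per-campaign cutoff equal to the mean of compounds falling between control-based bounds plus 3 SD, cut at about 20% in these data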
FAS TE block: FAS thioesterase domain inhibitors, primary screen, biochemical, fluorescence intensity, uHTS; inhibition, % at 15 µM; recombinant FAS-TE, OMFH fluorogenic substrate, fluorescence endpoint; 360,000 compounds, 0.67% hits; Fatty acid synthase (Homo sapiens), P49327;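 active means compounds whose normalised, plate-corrected inhibition of enzyme fluorescence in the single-dose primary screen is 50% or more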
A number is an active result; – = inactive; · = no result shown. Only some compounds are listed: those with a hit (about 4% of all), similar ones and a draw of the others.

SMILES	aDG glyco act	ADAM17 inh	NR3A LBD binder	ADAM10 inh	FAS TE block
Cc1ccc(NC(=O)c2ccc(Nc3ccccc3F)nc2)cc1	–	–	30	–	–
Nc1ccc(-c2nc3ccccc3[nH]2)cc1	–	–	–	–	–
O=C(Nc1cccc(-n2cnnn2)c1)c1ccoc1COc1ccc(Cl)cc1	–	–	21	–	–
C=CCc1cc(Cl)ccc1OC(=O)Nc1cccc(Cl)c1	–	–	11	–	–
CCN(C(=O)c1cnc(N2CCN(c3ncccn3)CC2)c2ccccc12)c1cccc(Cl)c1	–	–	–	–	–
Cc1ccc(NC(=S)Nc2ccc3cn[nH]c3c2)c(C)c1	–	–	–	–	–
C/C(CC(=O)Nc1ccc(Cl)c(C(F)(F)F)c1)=N\NC(=O)c1ccccc1O	–	–	24	–	–
O=C(Cn1cc(COc2ccccc2[N+](=O)[O-])nn1)c1ccc(O)cc1	–	–	–	–	–
CC(=O)c1cccc(NS(=O)(=O)c2ccc(N/C=C\C(=O)c3ccc(F)cc3)cc2)c1	–	–	–	–	–
CCOC(=O)c1sc(NC(=O)c2sccc2C)cc1C	–	–	11	–	–
CCOC(=O)C1CCN(S(=O)(=O)c2ccc(Br)c(OCC)c2)CC1	–	–	–	–	–
CCOc1ccc(NC(=O)CN(C)c2ccc(S(=O)(=O)N(C(C)C)C(C)C)cn2)cc1OCC	–	–	17.2	–	–
COc1ccc(NC(=O)Nc2cccc(C(F)(F)F)c2)cn1	–	–	26.0	–	–
CC(=O)Nc1nc(-c2ccc3c(c2)CCO3)cs1	–	–	–	–	–
O=C(Nc1ccccc1)Nc1ccccc1Br	–	–	–	–	–
O=C(CSc1ccc([N+](=O)[O-])cn1)Nc1ccc2[nH]c(=O)[nH]c2c1	–	–	–	–	–
CC1=NN(c2cccc(Cl)c2)C(=O)C1	–	–	11	–	–
Oc1cccc(NC(=S)Nc2ccc(SC(F)F)cc2)c1	–	–	16	–	–
CCC(C(=O)OCC(=O)Nc1cc(C)ccc1OC)c1ccccc1 (configuration not stated)	–	–	–	–	–
CCN(CC)CCn1c(-c2ccc(C)cc2)nc(=S)c2c1CC(C)(C)OC2	–	–	13.9	–	–
COCCn1c(SCC(=O)Nc2ccc(NC(C)=O)cc2)nc2c([nH]c3ccccc32)c1=O	–	–	–	–	–
C#CCOCCOCCOCCNc1nc(N2CCN(C(=O)[C@H]([C@@H](C)CC)n3cc(CCCN=C(N)N)nn3)CC2)nc(N2CCN(C(=O)[C@H](C)n3cc(CCCN=C(N)N)nn3)CC2)n1	·	·	–	·	·
O=C1/C(=C/c2ccc(O)c(O)c2)SC(=S)N1Nc1ccccc1	–	·	16	·	–
CN1C(=S)SC(/[N+]([O-])=C\c2ccccc2F)C1(C)C (configuration not stated)	–	–	–	–	–
COc1cccc(C(NC(C)=O)c2nc(-c3cnn(C)c3)cs2)c1 (configuration not stated)	–	–	·	–	–
SMILES	aDG glyco act	ADAM17 inh	NR3A LBD binder	ADAM10 inh	FAS TE block
O=C1NC(=O)C(Cc2ccccc2)(c2ccccc2)N1 (configuration not stated)	–	–	–	–	–
CC(C)C[C@H](NC(=O)N1CC(=O)Nc2ccccc21)C(=O)N[C@H](C(=O)O)c1ccccc1	–	–	–	–	–
O=[N+]([O-])c1ccc(/C=C/c2ccc3cccc([N+](=O)[O-])c3n2)cc1	–	–	23.2	–	–
CCCCCCSc1ccc(-c2nc3cc(C)ccn3c2NC2CCCCC2)cc1	–	–	–	–	–
Cc1[nH]c(C)c(S(=O)(=O)N(C)Cc2ccccc2)c1C(=O)N1CCCCC1	–	–	–	–	–
O=C(CCNS(=O)(=O)c1ccc(Cl)cc1)N1CCCCCC1	–	–	11.1	–	–
COc1ccc(OCC(=O)O/N=C(\N)Cc2ccc(Cl)cc2)cc1	–	–	15	–	–
CCC(=O)N1CC2(CC(c3cccc(NC(=O)CC(c4ccccc4)c4ccccc4)c3)=NO2)C[C@H]1C(N)=O (some centres not stated)	–	–	–	–	–
NNc1nc(-c2ccccc2)nc2sc3c(c12)CCCC3	–	–	–	–	–
O=C(/C=C/c1ccc(Cl)cc1)Nn1c(-c2cccs2)nc2ccccc2c1=O	–	–	13	–	–
CN1C[C@@H]2C(c3ccc(Cl)nc3)C3(c4ccc(C#N)cc4)CC2(C3)[C@H]1c1ccccc1 (some centres not stated)	–	–	–	–	–
O=C(Nc1ccc2ncccc2c1)c1cccc(Br)c1	–	–	22	–	–
N#CCn1cc(/C=N/NC(=O)c2cc3c(ccc4ccccc43)o2)c2ccccc21	–	–	25	–	–
CCOc1ccc2[nH]c(C(=O)N/N=C/c3ccc(OC)cc3)cc2c1	–	–	·	–	–
FC(F)Sc1ccc(NC(=S)NC2CCC(NC(=S)Nc3ccc(SC(F)F)cc3)CC2)cc1 (configuration not stated)	–	–	17	–	–
CCC(=O)Nc1ccc(NC(=O)c2ccc3ccccc3c2)cc1	–	–	10.1	–	–
CCOc1ccc(CN(C)C(=O)c2cccnc2SC)cc1OC	–	–	–	–	–
NC(=S)N=Nc1c(O)n(CCCl)c2ccc(Cl)cc12	–	–	–	–	–
Nn1c(SCC(=O)Nc2ccc3c(c2)OCO3)nnc1-c1ccc(Cl)cc1	–	–	17.9	–	–
Cc1ccc(C(=O)Nc2ccc(C(=O)N/N=C/c3c[nH]c4ccccc34)cc2)cc1	–	–	31.3	–	–
COc1ccc(C2CC(c3ccccc3Cl)=NN2c2ccc(S(N)(=O)=O)cc2)cc1 (configuration not stated)	–	–	11.4	–	–
CCOc1ccccc1NC(=O)c1cc(C(=O)c2cc(Br)ccc2O)coc1=N	–	–	25	–	–
C[C@@H]1CCCCO[C@@H](CN(C)CC2CCCCC2)[C@@H](C)CN([C@H](C)CO)C(=O)c2cc(NS(=O)(=O)c3ccc(Cl)cc3)ccc2O1	–	–	·	–	–
Cc1[nH]n(C(N)=S)c(=O)c1N=Nc1cccc([N+](=O)[O-])c1C	–	·	–	·	–
O=C(COC(=O)CCCSc1nc2ccccc2[nH]1)Nc1ccc(Cl)cc1	–	–	16	–	–
O=C(Nc1cccnc1)Nc1ccc(F)c(Cl)c1	–	–	25	–	–
CC(C)[C@H](N)c1nnc(SCc2ccc(Cl)cc2)o1	–	–	–	–	–
